Results: paper PMC4336329 (PLoS ONE, 2015)
Screen size: about 310,000 compounds; about 14,000 (4.5%) showed an effect of 50% or more. The effect is printed as a negative number. For the sample, strong results were picked, then their nearest neighbours and some compounds at random.

Biological target: human ether-à-go-go-related gene (hERG) potassium channel (human, UniProt Q12809)
Test: primary screen, population patch clamp on CHO cells stably expressing hERG; higher = less effect of the substance
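Further: peak tail current of the secondary pulse compared with the same well before compound.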

Chain of human ether-à-go-go-related gene (hERG) potassium channel (Q12809 whole entry, looked up): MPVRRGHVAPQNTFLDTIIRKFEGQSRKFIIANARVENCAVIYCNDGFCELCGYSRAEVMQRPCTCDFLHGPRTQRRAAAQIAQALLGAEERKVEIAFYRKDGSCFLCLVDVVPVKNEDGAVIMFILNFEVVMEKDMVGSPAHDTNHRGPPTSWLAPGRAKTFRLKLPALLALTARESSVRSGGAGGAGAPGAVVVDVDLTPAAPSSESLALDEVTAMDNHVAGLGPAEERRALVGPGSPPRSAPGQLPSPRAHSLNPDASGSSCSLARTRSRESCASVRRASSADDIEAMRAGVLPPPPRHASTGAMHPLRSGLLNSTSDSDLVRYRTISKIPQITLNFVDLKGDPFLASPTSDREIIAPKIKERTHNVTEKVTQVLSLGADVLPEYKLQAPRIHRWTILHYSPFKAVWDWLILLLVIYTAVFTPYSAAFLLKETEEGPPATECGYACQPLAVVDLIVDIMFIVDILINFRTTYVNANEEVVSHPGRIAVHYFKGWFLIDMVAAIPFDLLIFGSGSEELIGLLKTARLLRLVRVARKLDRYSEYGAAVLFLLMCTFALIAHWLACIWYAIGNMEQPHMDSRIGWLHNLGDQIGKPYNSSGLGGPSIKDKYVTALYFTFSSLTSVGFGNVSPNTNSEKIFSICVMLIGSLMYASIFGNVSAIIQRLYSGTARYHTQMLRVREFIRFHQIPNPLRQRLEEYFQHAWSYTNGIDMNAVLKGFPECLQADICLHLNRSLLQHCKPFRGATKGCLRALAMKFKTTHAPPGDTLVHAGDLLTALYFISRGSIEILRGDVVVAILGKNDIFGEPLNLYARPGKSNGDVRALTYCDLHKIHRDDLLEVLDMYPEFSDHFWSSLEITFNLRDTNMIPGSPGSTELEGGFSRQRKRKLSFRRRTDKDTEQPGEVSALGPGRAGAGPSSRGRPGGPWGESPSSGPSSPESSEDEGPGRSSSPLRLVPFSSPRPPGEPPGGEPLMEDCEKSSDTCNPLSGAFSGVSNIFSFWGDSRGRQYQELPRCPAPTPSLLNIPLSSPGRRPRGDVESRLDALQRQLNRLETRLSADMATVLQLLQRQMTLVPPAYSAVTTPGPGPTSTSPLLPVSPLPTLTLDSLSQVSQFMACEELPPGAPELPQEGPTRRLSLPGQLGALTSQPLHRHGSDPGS

Row | Compound | hERG current change (%, negative = inhibition) at 10uM [%]
1 | Cc1ccc(/C=C/C(=O)NCCc2c[nH]c3ccccc23)o1 | -7.78
2 | Cc1ccc(S(=O)(=O)N(C)C)cc1NC(=O)COC(=O)Cc1cccs1 | -74.5
3 | NC(=O)c1ccsc1NC(=O)C1CCN(S(=O)(=O)c2cccs2)CC1 | -52.4
4 | Cc1cc2c(cc1C)N(Cc1ccc(Cl)cc1)C1=NCCCN12 | -69.8
5 | C=C(C)C(C)(C#CCN1CCCC1)OC(C)=O (stereo not drawn) | -6.48
6 | Cc1ccc(NC2=NC(=S)N(CC#N)C23CCCCC3)cc1 | -6.19
7 | CCOC(=O)CNC(=S)N(CCCN1CCN(C)CC1)Cc1cccs1 | -43.5
8 | CN(C)S(=O)(=O)c1ccc(C(=O)Nc2ccc3c(c2)CCC3)cc1 | -52
9 | CCO[C@@H]1OC(C(=O)NCc2ccccc2)=C[C@H](c2cn(C(C)=O)c3ccccc23)[C@H]1CCCO | -82.9
10 | COc1cccc(CNC(=O)CCC2CCCN(C(=O)Cc3ccccc3F)C2)c1 (stereo not drawn) | -7.61
11 | CC(NC(=O)C1CCC1)c1ccc2c(c1)OCO2 (stereo not drawn) | -5.51
12 | COc1ccc(C(=O)COC(=O)CNC(=O)c2cccc(OC(F)F)c2)cc1 | -64.6
13 | Cc1cccc2cc(COC(=O)C(C)C)c(=O)[nH]c12 | -69.3
14 | Nc1nc2ccc([N+](=O)[O-])cc2[nH]1 | 20.6
15 | C[C@H]1CN(Cc2ccccc2)C(=O)[C@@H]1CC(=O)NCc1ccccc1 | 1.31
16 | CCc1ccc(NC2=CC(=O)CC(c3ccco3)C2)cc1 (stereo not drawn) | 5.49
17 | CCOC(=O)c1[nH]nc2c1C(=O)N(Cc1ccccc1)C2=O | 6.13
18 | CCC(C(=O)NC1CCCCC1)N(C(=O)c1snc(C(N)=O)c1N)c1ccc(OC)cc1OC (stereo not drawn) | -69.3
19 | CC1CCc2sc(C(=O)NCC(C)(C)N3CCOCC3)cc2C1 (stereo not drawn) | -32.6
20 | Cc1cc(C)c2cc(C#N)c(NCCCNC(=O)CCC(=O)O)nc2c1 | 12.2
21 | CCN(CC)C(=O)C(=O)N/N=C/c1ccc(F)cc1 | 18.7
22 | Cc1ccc(CC(=O)Nc2ccc(S(=O)(=O)Nc3ncccn3)cc2)cc1 | 19.9
23 | O=C(O)c1ccc(N/N=C/c2cccc(C(F)(F)F)c2)cc1 | 27.3

Row | Compound | hERG current change (%, negative = inhibition) at 10uM [%]
24 | Cc1ccccc1NC(=O)CN1CCN(C(=O)c2ccco2)CC1 | -29.4
25 | COC(=O)CSc1nnc(CNc2ccc(Cl)cc2)n1Cc1ccccc1 | -54.7
26 | OCCC1CN(CC#Cc2ccccc2)CCN1C1CCCC1 (stereo not drawn) | -46.2
27 | O=[N+]([O-])c1ccc(CSc2nnc(Cc3ccccc3)n2-c2ccc(F)cc2)cc1 | -48.7
28 | COc1ccc2[nH]c(CN3CCN(CC=C(C)C)C(CCO)C3)c(C)c2c1 (stereo not drawn) | -17.1
29 | O=C1c2ccccc2C(=O)N1CCSc1nnc(-c2ccco2)n1Cc1ccccc1 | -72.8
30 | O=C(NCC1CCCO1)c1onc(CSc2ccccc2)c1C(=O)O (stereo not drawn) | 10.1
31 | COC(=O)C1=CN(c2cc(C)cc(C)c2)C=C(C(=O)OC)C1c1ccc(OC)c(O)c1 | 10.9
32 | Cc1cc(=O)nc2c3ccccc3n(CC(=O)Nc3ccccc3Br)n12 | -7.45
33 | COc1ccc2[nH]c(=O)c(CN(C(C)=O)c3ccc(C)cc3C)cc2c1 | 1.02
34 | CCN(CC)S(=O)(=O)c1cc(C(=O)Nc2cccnc2Cl)ccc1Cl | 8.87
35 | Cn1cc(C(O)CN2CCCCC2)c2ccccc21 (stereo not drawn) | 9.26
36 | O=C(NCCn1cccn1)C1CCC(=O)N(CCc2ccc(Cl)cc2)C1 (stereo not drawn) | 5.51
37 | CC1(C)CC(=O)c2cn3nc(C(F)(F)F)nc3nc2C1 | 4.21
38 | CCCC(c1nnnn1CCOC)N1CCN(c2nc3ccccc3s2)CC1 (stereo not drawn) | -66.2
39 | Cc1ccccc1-n1c(Cn2c(=O)sc3ccccc32)nnc1SCC(=O)NCC1CCCO1 (stereo not drawn) | -2.85
40 | COc1ccc2[nH]c3c(NCc4ccco4)ncnc3c2c1 | -18.1
41 | CN(c1ccc(OCC(=O)OCC(=O)NCc2ccco2)cc1)S(=O)(=O)c1ccc2ccccc2c1 | 2.22
42 | CN1CCN(c2ccccc2NC(=O)COc2ccc(C3CCCCC3)cc2)CC1 | 16.8
43 | COCCNC(=O)CSCc1c(F)cccc1Cl | 3.73
44 | O=C(Cc1ccccc1)NCCS(=O)(=O)N1CCN(c2cccc(Cl)c2)CC1 | -82.8
45 | Cc1ccc(S(=O)(=O)N2CCC(=O)N(C(COCc3ccc(Cl)cc3)C(C)C)CC2)cc1 (stereo not drawn) | -51.7
46 | COc1cc(N/C=C2\CC(=O)NC(C)=C2C#N)cc(OC)c1OC | 19.6

Row | Compound | hERG current change (%, negative = inhibition) at 10uM [%]
47 | COc1cc(C)nc(N2CCCC(C(=O)NC3CCC(C)CC3)C2)n1 (stereo not drawn) | -0.336
48 | CC(C)Nc1nc(-c2ccccc2)nc(-n2ccnc2)n1 | -0.0673
49 | COc1cccc(C(=O)NCCSCc2ccccc2Cl)c1 | -53.2
50 | COCCN(CCOC)CC(O)COC(c1ccccc1)c1ccccc1 (stereo not drawn) | -35.9
51 | COc1ccc(Cc2nnc(SCC(=O)Nc3ccc(C)cc3C)[nH]c2=O)cc1 | -16.8
52 | O=C(N/C(=C\c1ccco1)C(=O)N1CCC(O)CC1)c1ccccc1 | 27.7
53 | Cc1nn(C)cc1CN1CCC(n2nccc2NC(=O)CCCc2ccccc2)CC1 | -3.27
54 | CCN(CC)C(CNC(=O)CSc1nnnn1-c1ccc(C)c(C)c1)c1ccco1 (stereo not drawn) | -54.5
55 | COc1cc(C=O)ccc1OCC(=O)N1CCOCC1 | 2.65
56 | CCN(CC)CCn1c(NCc2nc3ccccc3n2Cc2ccccc2)nc2ccccc21 | -2.44
57 | CCn1ccc(C(=O)NC2=NCCS2)n1 | -3.73
58 | C=CCn1cc(C(=O)NCC2CCCO2)c(=O)c2cc(S(=O)(=O)N3CCCCCC3)ccc21 (stereo not drawn) | -48.1
59 | CC(C)OC(=O)CSc1nnc(-c2ccc(Cl)cc2Cl)o1 | -7.24
60 | O=C(COc1ccc(S(=O)(=O)N2CCCC2)cc1Cl)N1CCN(c2ccccc2)CC1 | -15.5
61 | CN1CCN(C2Cc3ccccc3Sc3cc(C(F)(F)F)ccc32)CC1.O=C(O)/C=C\C(=O)O (stereo not drawn) | -70.2
62 | S=C(NCc1ccc2c(c1)OCO2)NC1CCN(Cc2ccccc2)CC1 | 20.6
63 | CCOC(=O)C1CCCN(S(=O)(=O)c2ccc3c(c2)NC(=O)CO3)C1 (stereo not drawn) | -1.47
64 | Cc1cc(C(=O)O)c(S(C)(=O)=O)s1 | -1.18
65 | COc1ccccc1N1CCN(C(=O)CCCn2c(=O)[nH]c3ccsc3c2=O)CC1 | 4.33
66 | Cc1ccc(CNC(=O)C2CCN(c3nnc(N4CCCC4=O)s3)CC2)cc1 | 14.4
67 | O=C(CSc1nnc(-c2ccco2)n1Cc1ccccc1)NC(=O)NCc1ccccc1 | -13.3
68 | Cc1ccccc1NC1=NCC(c2ccc([N+](=O)[O-])cc2)S1 (stereo not drawn) | -44.9
69 | COc1ccc(NC(=O)CSc2ccc3nnc(-c4ccccn4)n3n2)cc1OC | -18.1

Row | Compound | hERG current change (%, negative = inhibition) at 10uM [%]
70 | COC(=O)c1ccc(CN2CCCC(CO)(Cc3ccc(F)cc3F)C2)cc1 (stereo not drawn) | -42.3
71 | COCCCNC(=O)CCc1nc2cccnc2n1Cc1ccc(OC)cc1 | 10.8
72 | Cc1ccccc1C(=O)c1cccn1CC(=O)NCCCc1ccccc1 | 9.69
73 | CCCNc1c(NS(=O)(=O)c2c(F)c(F)c(F)c(F)c2F)c(=O)oc2ccccc12 | -7.27
74 | O=C(CCN1CCN(c2ccccc2F)CC1)Nc1ccc(F)cc1 | -18.3
75 | CCC(C(=O)Nc1ccccc1OC)n1c(C(=O)OC)cc2ccsc21 (stereo not drawn) | -11.3
76 | O=S(=O)(Nc1ccccn1)c1ccc(-n2cccn2)cc1 | 21.3
77 | CCOc1cc(CNC2CCCC2)ccc1OCc1ccccc1Cl.Cl | -50.6
78 | COc1ccc(-c2ccc(=O)n(CC(=O)Nc3nnc(C(C)C)s3)n2)cc1OC | 11.9
79 | Cc1ccc(S(=O)(=O)N2CCN(C(=O)COc3ccc(C)nc3[N+](=O)[O-])CC2)c(C)c1 | -61
80 | Cc1onc(-c2c(F)cccc2Cl)c1C(=O)O/N=C(\N)c1ccc([N+](=O)[O-])o1 | -16.8
81 | CC(C)(C)c1ccc(OCC(=O)O)cc1 | 17.9
82 | N#Cc1ccccc1CSc1nc2ccsc2c(=O)n1Cc1ccccn1 | -10.9
83 | CC(C)Cc1nc(N2CCN(C(=O)c3ccccc3)CC2)c(C#N)c2c1CCC2 | -24.1
84 | COc1ccc(N2CCN(CC(O)COc3cc(C)cc(C)c3)CC2)cc1.Cl (stereo not drawn) | -48.8
85 | Fc1ccc(C2=CC(c3ccco3)n3nnnc3N2)cc1 (stereo not drawn) | -6.76
86 | Cc1cc(C)c(S(=O)(=O)c2ccccc2)c(=O)[nH]1 | 20.6
87 | COc1ccccc1NC(=O)N1CCC(NC(=O)C2CCCCC2)CC1 | 5.27
88 | CCC(Sc1nc2cc(OC)c(OC)cc2c(=O)n1Cc1ccco1)C(=O)NCCOC (stereo not drawn) | -28.2
89 | CCn1c(NN=O)nc2ccccc21 | 15.6
90 | CNS(=O)(=O)c1cccc(C(=O)OCC(=O)NCCCc2ccccc2)c1 | -5.42
